Where two headings read alike, the source gives them in different places.
Assays:
AAK1 = system: AAK1; set-up: species or system human, MV4-11 + K-562 + COLO205 + SK-N-BE2 + OVCAR-8; details: read-out: apparent Kd; compound concentrations: 100 nM and 1000 nM (sheet 'Samples'), CATDS: 1.47357709485617E-2; n = 1
BMP2K = system: BMP2K; set-up: species or system human, MV4-11 + K-562 + COLO205 + SK-N-BE2 + OVCAR-8; details: read-out: apparent Kd; compound concentrations: 100 nM and 1000 nM (sheet 'Samples'), CATDS: 1.0596911535971001E-2; n = 1
CLK1 = system: CLK1; set-up: species or system human, MV4-11 + K-562 + COLO205 + SK-N-BE2 + OVCAR-8; details: read-out: apparent Kd; compound concentrations: 100 nM and 1000 nM (sheet 'Samples'), CATDS: 2.3801432407155699E-2; n = 1
CLK4 = system: CLK4; set-up: species or system human, MV4-11 + K-562 + COLO205 + SK-N-BE2 + OVCAR-8; details: read-out: apparent Kd; compound concentrations: 100 nM and 1000 nM (sheet 'Samples'), CATDS: 1.10234043350519E-2; n = 1
CSNK2A1;CSNK2A3 = system: CSNK2A1;CSNK2A3; set-up: species or system human, MV4-11 + K-562 + COLO205 + SK-N-BE2 + OVCAR-8; details: read-out: apparent Kd; compound concentrations: 100 nM and 1000 nM (sheet 'Samples'), CATDS: 1.63252209283915E-2; n = 1
CSNK2A2 = system: CSNK2A2; set-up: species or system human, MV4-11 + K-562 + COLO205 + SK-N-BE2 + OVCAR-8; details: read-out: apparent Kd; compound concentrations: 100 nM and 1000 nM (sheet 'Samples'), CATDS: 1.5998355653452E-2; n = 1
FLT4 = system: FLT4; set-up: species or system human, MV4-11 + K-562 + COLO205 + SK-N-BE2 + OVCAR-8; details: read-out: apparent Kd; compound concentrations: 100 nM and 1000 nM (sheet 'Samples'), CATDS: 1.0631245795833501E-2; n = 1
GAK = system: GAK; set-up: species or system human, MV4-11 + K-562 + COLO205 + SK-N-BE2 + OVCAR-8; details: read-out: apparent Kd, compound concentrations: 100 nM and 1000 nM (sheet 'Samples'), n = 1
GSK3A = system: GSK3A; set-up: species or system human, MV4-11 + K-562 + COLO205 + SK-N-BE2 + OVCAR-8; details: read-out: apparent Kd, n = 1
GSK3B = system: GSK3B; set-up: species or system human, MV4-11 + K-562 + COLO205 + SK-N-BE2 + OVCAR-8; details: read-out: apparent Kd, n = 1
MELK = system: MELK; set-up: species or system human, MV4-11 + K-562 + COLO205 + SK-N-BE2 + OVCAR-8; details: read-out: apparent Kd; compound concentrations: 100 nM and 1000 nM (sheet 'Samples'), CATDS: 8.0269577096188198E-3; n = 1
NUAK1 = system: NUAK1; set-up: species or system human, MV4-11 + K-562 + COLO205 + SK-N-BE2 + OVCAR-8; details: read-out: apparent Kd; compound concentrations: 100 nM and 1000 nM (sheet 'Samples'), CATDS: 8.4437303302316406E-3; n = 1
PAK4 = system: PAK4; set-up: species or system human, MV4-11 + K-562 + COLO205 + SK-N-BE2 + OVCAR-8; details: read-out: apparent Kd, n = 1
PKN1 = system: PKN1; set-up: species or system human, MV4-11 + K-562 + COLO205 + SK-N-BE2 + OVCAR-8; details: read-out: apparent Kd, n = 1
PKN3 [1] = system: PKN3; set-up: species or system human, MV4-11 + K-562 + COLO205 + SK-N-BE2 + OVCAR-8; details: read-out: apparent Kd, n = 1;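 for IC50: NanoBRET target engagement in HEK293T cells transiently expressing full-length PKN3 with C-terminal NanoLuc, displacement of fluorescent tracer K5 (500 nM), BRET read after 2 h equilibration at 37 °C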
PRKAG1 = system: PRKAG1; set-up: species or system human, MV4-11 + K-562 + COLO205 + SK-N-BE2 + OVCAR-8; details: read-out: apparent Kd; compound concentrations: 100 nM and 1000 nM (sheet 'Samples'), CATDS: 1.32160889121976E-2; n = 1
Q6ZSR9 = Q6ZSR9 (human, UniProt Q6ZSR9); set-up: species or system MV4-11 + K-562 + COLO205 + SK-N-BE2 + OVCAR-8; details: read-out: apparent Kd; compound concentrations: 100 nM and 1000 nM (sheet 'Samples'), CATDS: 1.3986845405836199E-2; n = 1
Q6ZSR9, sequence (Q6ZSR9 whole entry, looked up): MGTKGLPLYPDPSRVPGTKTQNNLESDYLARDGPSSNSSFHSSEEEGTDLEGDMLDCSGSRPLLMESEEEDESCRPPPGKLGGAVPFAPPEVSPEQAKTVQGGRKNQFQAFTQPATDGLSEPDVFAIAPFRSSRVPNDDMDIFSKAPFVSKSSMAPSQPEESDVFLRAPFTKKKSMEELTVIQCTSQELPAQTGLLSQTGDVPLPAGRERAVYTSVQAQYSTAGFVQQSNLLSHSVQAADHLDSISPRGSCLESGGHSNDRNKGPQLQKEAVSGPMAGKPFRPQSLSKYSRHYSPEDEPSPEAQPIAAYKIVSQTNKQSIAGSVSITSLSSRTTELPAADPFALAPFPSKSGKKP

RET = system: RET; set-up: species or system human, MV4-11 + K-562 + COLO205 + SK-N-BE2 + OVCAR-8; details: read-out: apparent Kd, compound concentrations: 100 nM and 1000 nM (sheet 'Samples'), n = 1
SIK2 = system: SIK2; set-up: species or system human, MV4-11 + K-562 + COLO205 + SK-N-BE2 + OVCAR-8; details: read-out: apparent Kd; compound concentrations: 100 nM and 1000 nM (sheet 'Samples'), CATDS: 1.14849273453617E-2; n = 1
PKN3 [2] = details: hek293t cells
[3] = compound concentrations:100 nM and 1000 nM (sheet 'Samples')

## O=C1N=C(NCCc2ccc(Cl)cc2)S/C1=C\c1ccc2ncccc2c1 [RO4498479-000]
AAK1
  potency estimated from few doses: 257 nM
BMP2K
  potency estimated from few doses: 487 nM
CLK1
  potency estimated from few doses: 123 nM
CLK4
  potency estimated from few doses: 447 nM
CSNK2A1;CSNK2A3
  potency estimated from few doses: 216 nM
CSNK2A2
  potency estimated from few doses: 224 nM
FLT4
  potency estimated from few doses: 483 nM
GAK; CATDS: 1.9710228455472299E-2
  potency estimated from few doses: 161 nM
GSK3A; compound concentrations: 100 nM and 1000 nM (sheet 'Samples'), CATDS: 2.3758867869594399E-2
  potency estimated from few doses: 123 nM
GSK3B; compound concentrations: 100 nM and 1000 nM (sheet 'Samples'), CATDS: 1.7085262625281698E-2
  potency estimated from few doses: 201 nM
MELK
  potency estimated from few doses: 1000 nM
NUAK1
  potency estimated from few doses: 860 nM
PAK4; compound concentrations: 100 nM and 1000 nM (sheet 'Samples'), CATDS: 1.2005445098745401E-2
  potency estimated from few doses: 375 nM
PKN1; compound concentrations: 100 nM and 1000 nM (sheet 'Samples'), CATDS: 9.0371010763674806E-3
  potency estimated from few doses: 713 nM
PKN3 [1]; compound concentrations: 100 nM and 1000 nM (sheet 'Samples'), CATDS: 1.12150497096419E-2
  potency estimated from few doses: 431 nM
PRKAG1
  potency estimated from few doses: 312 nM
Q6ZSR9
  potency estimated from few doses: 282 nM
RET; CATDS: 1.4080551975431E-2
  potency estimated from few doses: 278 nM
SIK2
  potency estimated from few doses: 410 nM

## CCn1c(-c2nonc2N)nc2c(C#CC(C)(C)O)nc(OCCN)cc21.CCn1c(-c2nonc2N)nc2c(C#CC(C)(C)O)nc(OCCN)cc21.Cl.Cl [GSK902056A]
GSK3A; [3]
  potency estimated from few doses: 113 nM
GSK3B; [3]
  potency estimated from few doses: 136 nM
PAK4; [3]
  potency estimated from few doses: 677 nM
PKN1; [3]
  potency estimated from few doses: 85 nM
PKN3 [2]; read-out: Average, SD, n = 4
  IC50: 99.2 nM
PKN3 [2]; read-out: Rep 1
  IC50: 234 nM
PKN3 [2]; read-out: Rep 2
  IC50: 56.5 nM
PKN3 [2]; read-out: Rep 3
  IC50: 27 nM
PKN3 [2]; read-out: Rep 4
  IC50: 79.2 nM

## Cl.NCc1ccc(-c2nc(-c3ccc(Cl)c(O)c3)c(-c3ccncc3)[nH]2)cc1 [SB-476429-A]
PKN3 [1]; [3]
  potency estimated from few doses: 36 nM
PKN3 [2]; read-out: Average, SD, n = 4
  IC50: 243 nM
PKN3 [2]; read-out: Rep 1
  IC50: 589 nM
PKN3 [2]; read-out: Rep 2
  IC50: 211 nM
PKN3 [2]; read-out: Rep 3
  IC50: 86.7 nM
PKN3 [2]; read-out: Rep 4
  IC50: 85.4 nM

## CCn1c(-c2nonc2N)nc2c(-c3ccccc3)ncc(OCCCN)c21.CCn1c(-c2nonc2N)nc2c(-c3ccccc3)ncc(OCCCN)c21.O=C(O)C(F)(F)F.O=C(O)C(F)(F)F [GSK260205A]
GAK; CATDS: 2.96050281932086E-2
  potency estimated from few doses: 1380 nM
PKN3 [1]; compound concentrations: 100 nM and 1000 nM (sheet 'Samples'), CATDS: 0.85080270266883096
  potency estimated from few doses: 1.1 nM
RET; CATDS: 8.7615337764420001E-2
  potency estimated from few doses: 99.7 nM
PKN3 [2]; read-out: Average, SD, n = 4
  IC50: 22.3 nM
PKN3 [2]; read-out: Rep 1
  IC50: 73.6 nM
PKN3 [2]; read-out: Rep 2
  IC50: 6.19 nM
PKN3 [2]; read-out: Rep 3
  IC50: 6.22 nM
PKN3 [2]; read-out: Rep 4
  IC50: 3.37 nM

Source: article PMC11062922 (Nature Chemical Biology, 2023)
